“And” between values parts separate entries of the source, which are not always exact repeats. Equal entries are not always repeated. About 2,000 (36%) of roughly 5,500 compounds were called active. Inconclusive results (about 18%) are left out. Rule as the data show it: active = normalized growth mostly below about 0.91 (no sharp cut-off); inconclusive = no clear call, values can overlap the other calls; inactive = mostly above about 0.92. Some of the results follow.
Assay: chemical genetic growth profiling, strain panel (AID 1159580);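 also: tested at 20 µM; growth read once vehicle control cultures reached saturation at 30 °C; 1 = growth at the plate median or of vehicle wells; lower values mean less growth of the strain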
Details: S. cerevisiae deletion strains, growth OD

Measured: normalized growth

CCOC(=O)CCCCCCCCCCCCC1C=CCC1 (centres undefined)
inactive: locus YAL021C, strain ccr4, stronger effect = lower value 1.01 | locus YAL026C, strain drs2, stronger effect = lower value 1 | locus YAL030W, strain snc1, stronger effect = lower value 0.982 | locus YBL061C, strain skt5, stronger effect = lower value 0.977 | locus YBR009C, strain hhf1, stronger effect = lower value 0.922 | locus YBR023C, strain chs3, stronger effect = lower value 0.979 | locus YBR171W, strain sec66, stronger effect = lower value 0.973 | locus YBR231C, strain swc5, stronger effect = lower value 0.978 | locus YBR279W, strain paf1, stronger effect = lower value 0.981 | locus YCL011C, strain gbp2, stronger effect = lower value 0.967 | locus YCL016C, strain dcc1, stronger effect = lower value 0.981 | locus YCL061C, strain MRC1, stronger effect = lower value 0.983 | locus YCL069W, strain vba3, stronger effect = lower value 0.981 | locus YCR088W, strain abp1, stronger effect = lower value 0.983 | locus YDL005C, strain med2, stronger effect = lower value 0.974 | locus YDL040C, strain nat1, stronger effect = lower value 0.974 | locus YDR001C, strain nth1, stronger effect = lower value 0.994 | locus YDR069C, strain doa4, stronger effect = lower value 0.958 | locus YDR137W, strain rgp1, stronger effect = lower value 0.979 | locus YDR159W, strain sac3, stronger effect = lower value 0.978 | locus YDR195W, strain ref2 1.06 | locus YDR297W, strain sur2, stronger effect = lower value 0.984 | locus YDR334W, strain swr1, stronger effect = lower value 0.976 | locus YDR335W, strain msn5, stronger effect = lower value 1 | locus YEL003W, strain gim4, stronger effect = lower value 0.969 | locus YEL037C, strain rad23, stronger effect = lower value 0.989 | locus YEL061C, strain CIN8 (second series), stronger effect = lower value 0.978 | locus YER015W, strain faa2, stronger effect = lower value 0.982 | locus YER016W, strain bim1, stronger effect = lower value 0.978 | locus YER111C, strain swi4, stronger effect = lower value 0.958 | locus YFR010W, strain ubp6, stronger effect = lower value 0.969 | locus YGL167C, strain pmr1, stronger effect = lower value 0.972 | locus YGL173C, strain kem1, stronger effect = lower value 0.96 | locus YGL227W, strain vid30, stronger effect = lower value 0.962 | locus YGL240W, strain doc1, stronger effect = lower value 0.972 | locus YGL253W, strain hxk2, stronger effect = lower value 0.998 | locus YHR027C, strain rpn1, stronger effect = lower value 0.984 | locus YHR079C, strain IRE1, stronger effect = lower value 0.983 | locus YHR142W, strain chs7, stronger effect = lower value 0.975 | locus YJL092W, strain hpr5, stronger effect = lower value 0.994 | locus YJL095W, strain BCK1 (second series), stronger effect = lower value 0.969 | locus YJL115W, strain asf1, stronger effect = lower value 0.99 | locus YJL129C, strain trk1, stronger effect = lower value 0.91 | locus YJL154C, strain vps35, stronger effect = lower value 0.997 | locus YJL164C, strain tpk1, stronger effect = lower value 0.952 | locus YJL166W, strain qcr8, stronger effect = lower value 0.942 | locus YJL187C, strain SWE1, stronger effect = lower value 0.98
0.0599 (active) and 0.989 (inactive): locus YJL095W, strain BCK1, stronger effect = lower value
0.0494 (active) and 0.992 (inactive): locus YHR030C, strain SLT2, stronger effect = lower value
active: locus YAL013W, strain DEP1, stronger effect = lower value 0.054 | locus YBR021W, strain FUR4, stronger effect = lower value 0.0914 | locus YBR229C, strain ROT2, stronger effect = lower value 0.0494 | locus YCL029C, strain bik1, stronger effect = lower value 0.067 | locus YDL035C, strain GPR1, stronger effect = lower value 0.0527 | locus YDL074C, strain BRE1, stronger effect = lower value 0.0833 | locus YDL101C, strain DUN1, stronger effect = lower value 0.0581 | locus YDL134C, strain PPH21, stronger effect = lower value 0.0502 | locus YDL185W, strain tfp1, stronger effect = lower value 0.499 | locus YDL192W, strain arf1, stronger effect = lower value 0.0606 | locus YDR101C, strain arx1, stronger effect = lower value 0.0619 | locus YDR162C, strain NBP2, stronger effect = lower value 0.0522 | locus YDR318W, strain mcm21, stronger effect = lower value 0.0614 | locus YDR388W, stronger effect = lower value 0.0583 | locus YDR392W, strain spt3, stronger effect = lower value 0.497 | locus YDR502C, strain sam2, stronger effect = lower value 0.0641 | locus YEL061C, strain CIN8, stronger effect = lower value 0.054 | locus YER110C, stronger effect = lower value 0.0827 | locus YER155C, strain BEM2 (second series), stronger effect = lower value 0.594 | locus YER155C, strain BEM2, stronger effect = lower value 0.0734 | locus YER167W, strain BCK2, stronger effect = lower value 0.0529 | locus YGL078C, strain dbp3, stronger effect = lower value 0.688 | locus YGL086W, strain mad1, stronger effect = lower value 0.0537 | locus YGL248W, strain PDE1, stronger effect = lower value 0.0488 | locus YGR078C, strain PAC10, stronger effect = lower value 0.053 | locus YGR135W, strain pre9, stronger effect = lower value 0.06 | locus YGR252W, strain gcn5, stronger effect = lower value 0.11 | locus YHR013C, strain ard1, stronger effect = lower value 0.815 | locus YHR079C, strain IRE1 (second series), stronger effect = lower value 0.0604 | locus YHR094C, strain hxt1, stronger effect = lower value 0.0651 | locus YHR129C, strain ARP1, stronger effect = lower value 0.0559 | locus YHR200W, strain rpn10, stronger effect = lower value 0.0588 | locus YIL066C, strain RNR3, stronger effect = lower value 0.0493 | locus YIL073C, strain SPO22, stronger effect = lower value 0.148 | locus YIL125W, strain kgd1, stronger effect = lower value 0.773 | locus YIR030C, strain dcg1, stronger effect = lower value 0.0637 | locus YJL134W, strain LCB3, stronger effect = lower value 0.0504 | locus YJL168C, strain set2, stronger effect = lower value 0.0586 | locus YJL187C, strain SWE1 (second series), stronger effect = lower value 0.0498 | locus YJR043C, strain POL32, stronger effect = lower value 0.0731

— PubChem BioAssay AID1159580 (chemical genetic matrix, 2015)
